Most compounds without a hit are left out; they make up all but 27% or so of the library.
CYP2C19 activ = activators of human cytochrome P450 2C19. recombinant CYP2C19, luciferin-H EGE luminescence; hits give high values; 0 = fully inhibited enzyme, 1 = untreated enzyme. 96,000 tested, under 10 active. activation factor at 5 µM. P33261. AID 1025;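 active = activation factor of at least 2 at 5 µM in the primary screen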;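 note: 0 = wells with 2.5 mM tranylcypromine and 1 = vehicle-only wells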
CYP2C9 act = activators of human CYP2C9; activation factor at 5 µM; recombinant CYP2C9, luciferin-H conversion, luminescence; hits give high values; factor 1 = untreated enzyme, 0 = blocked; actives 1.4% (n = 96,000); P11712; AID 1024;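 active = activation factor of 2 or more for CYP2C9 at a 5 µM dose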;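 note: 0 = sulfaphenazole-blocked wells and 1 = vehicle-only wells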
sEH inhibitor = soluble epoxide hydrolase (human) inhibition; P34913; recombinant human sEH enzymatic activity assay; inhibition, % at 2 µM; actives 0.34% (n = 91,000); AID 707; in the data active = inhibition above about 80%
Target sequence (P34913 whole entry, looked up): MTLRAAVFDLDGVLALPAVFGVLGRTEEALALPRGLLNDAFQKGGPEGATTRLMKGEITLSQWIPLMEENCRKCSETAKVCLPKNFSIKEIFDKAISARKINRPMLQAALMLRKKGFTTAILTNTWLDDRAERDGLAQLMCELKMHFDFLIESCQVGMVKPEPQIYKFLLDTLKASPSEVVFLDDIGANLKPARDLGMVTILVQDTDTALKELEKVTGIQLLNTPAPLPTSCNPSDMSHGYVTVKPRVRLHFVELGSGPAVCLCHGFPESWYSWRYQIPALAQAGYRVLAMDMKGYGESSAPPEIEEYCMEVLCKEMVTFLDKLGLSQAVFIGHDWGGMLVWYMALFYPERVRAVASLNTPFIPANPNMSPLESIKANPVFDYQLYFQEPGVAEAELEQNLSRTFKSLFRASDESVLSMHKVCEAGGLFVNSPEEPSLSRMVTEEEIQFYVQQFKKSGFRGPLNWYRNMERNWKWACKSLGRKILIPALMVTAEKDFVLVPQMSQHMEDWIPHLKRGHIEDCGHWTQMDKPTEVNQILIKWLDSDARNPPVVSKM
CYP2C19 inhib = human CYP2C19 inhibition; P33261; CYP2C19 Supersomes, luciferin-H EGE luminescence, 30 min; inhibition, % at 5 µM; actives 21% (n = 96,000);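 active = CYP2C19 inhibition above a set limit at 5 µM in the primary screen, cut at about 50% in these data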;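 note: plate controls were negative control wells for no effect and 2.5 mM tranylcypromine positive control for full effect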
sEH act = soluble epoxide hydrolase (human) activation; P34913; purified human sEH enzymatic activity, activator screen; activation, % at 2 µM; actives 0.04% (n = 91,000); AID 717; in the data active = activation above about 37%
CYP2C9 inhib = human CYP2C9 inhibition; P11712; CYP2C9 Supersomes, luciferin-H conversion, luminescence; inhibition, % at 5 µM; actives 20% (n = 96,000); AID 777;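 active = blocking of liver enzyme CYP2C9 beyond about 50% at 5 µM, limit read from the data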
Starred values were filed as active, the others as inactive; · = no result given.

SMILES | CYP2C19 activ | CYP2C9 act | sEH inhibitor | CYP2C19 inhib | sEH act | CYP2C9 inhib
CC(=O)Nc1ccc(Nc2ncnc3c2cnn3-c2cccc(C)c2)cc1 | 0.9 | 0.9 | 0 | 9 | 2 | 10
Cc1cccc(OCc2nnc(NC(=O)Cc3cccs3)s2)c1 | · | · | 6 | · | -2 | ·
CCCN1CCN(C(=O)C2CCN(S(=O)(=O)c3ccc4c(c3)oc(=O)n4C)CC2)CC1 | 1.1 | 1 | 2 | -10 | -1 | -4
COc1cc(-c2nc(S(=O)(=O)c3ccc(C)cc3)c(N(C)C)o2)cc(OC)c1OC | 0.9 | 0.4 | 14 | 13 | -15 | 56*
O=C(Nc1ccc2c(c1)OCCO2)c1ccc(Cl)c(S(=O)(=O)N2CCOCC2)c1 | 0.4 | 0.6 | 79 | 63* | -79 | 41
CCN1CCCC1CNC(=O)CCc1nc(-c2ccc(C)cc2)no1 (configuration not stated) | 0.7 | 0.9 | 5 | 25 | -2 | 10
CC(=O)Nc1ccccc1-c1nc2ccc(C(=O)N3CCN(c4cccc(C)c4)C(C)C3)cc2[nH]c1=O (configuration not stated) | 0.3 | 0.1 | -5 | 70* | 2 | 87*
O=C(N/N=C1\CCCc2ccccc21)c1ccc([N+](=O)[O-])cc1Cl | 0.9 | 1.3 | 6 | 11 | -4 | -30
O=C(c1cnc2n(c1=O)CCS2)N(C1CCCCC1)C1CCCCC1 | 1 | 0.9 | -5 | 1 | 4 | 11
O=C(/C=C/c1ccccc1)NC(=S)Nc1ccc(N2CCOCC2)c(Cl)c1 | 1 | 1 | 0 | -1 | 2 | 4
COc1cccc(NC(=O)Cn2c(-c3cncs3)nc3ccccc32)c1 | 0.2 | 0.2 | -5 | 76* | 3 | 83*
Cc1ccc(S(=O)(=O)N2CCN(C(=O)c3ccc(OCc4c(C)noc4C)cc3)CC2)cc1 | 1 | 0.7 | 1 | 3 | -2 | 29
Cn1c(=O)cc(OCCCC(=O)Nc2ccc3c(c2)OCCO3)c2ccccc21 | · | · | 28 | · | -28 | ·
COc1ccc(C(=O)CSc2nnc(-c3ccccc3)o2)cc1 | 0.9 | 1.3 | 9 | 10 | -9 | -33
COc1ccc(C(=O)Nc2cc(C)c3c(=O)oc4ccccc4c3n2)cc1 | 1.1 | 0.9 | 4 | -8 | -6 | 5
CC1(C)Cc2c(sc3nc(-c4ccccc4)n(N)c(=O)c23)CO1 | 1 | 1 | 0 | 2 | 4 | 0
CCN(CC)C(=O)Cn1c(=O)n(-c2ccccc2)c(=O)n1CC(=O)N(CC)CC | 1 | 1.1 | -11 | 5 | 12 | -10
O=C(O)CCc1nn2c3ccccc3nc2n(CCN2CCCCC2)c1=O | · | · | -54 | · | 57* | ·
COc1ccc(-c2nc(CCNC(=O)c3cccs3)cs2)cc1 | 0.6 | 0.2 | 24 | 40 | -25 | 76*
O=C1OCCC1Sc1nc2ccccc2s1 (configuration not stated) | 0.4 | 1.9 | -10 | 62* | 12 | -88
CCN(CC)S(=O)(=O)c1ccc(NC(=O)COC(=O)c2ccc(-n3nc(C)cc3C)cc2)cc1 | 0.2 | 0.3 | 45 | 85* | -44 | 71*
CC(C)n1c(SCC(=O)c2ccc3c(c2)OCCO3)nc2c1c(=O)n(C)c(=O)n2C | 0.9 | 0.7 | · | 14 | · | 26
C/C=C/COC(=O)c1[nH]c2c(c1C)C(=O)CC(c1ccco1)C2 (configuration not stated) | 0.8 | 0.6 | 10 | 20 | -11 | 39
Cn1c(=O)c2c(nc(NCCCN3CCOCC3)n2Cc2ccc(Cl)c(Cl)c2)n(C)c1=O | · | · | 1 | · | -3 | ·
CCOC(=O)c1c(C)nc(C)c(C(=O)OCC)c1-c1ccccc1 | · | · | -8 | · | 7 | ·
SMILES | CYP2C19 activ | CYP2C9 act | sEH inhibitor | CYP2C19 inhib | sEH act | CYP2C9 inhib
CCOCCn1c(CN2CCN(c3cccc(Cl)c3)CC2)nc2c1c(=O)n(C)c(=O)n2C | 0.5 | 0.2 | -13 | 50 | 13 | 80*
Cc1cc(C(=O)OCC(=O)N2C(C)CCCC2C)c(C)o1 (configuration not stated) | · | · | -1 | · | 2 | ·
COc1cc(-c2nnc(CSc3nnc4nc(C)cc(C)n34)o2)cc(OC)c1OC | 0.9 | 0.9 | -7 | 10 | 4 | 9
CCOc1cccc(NC(=O)C2CC(=O)N(C)C(=Nc3ccccc3)S2)c1 (configuration not stated) | 0.7 | 0.3 | -19 | 26 | 18 | 74*
Cc1occc1C(=O)NCc1cccs1 | · | · | 4 | · | -6 | ·
COc1ccc(CN(C)C(c2ccccc2)c2nnnn2-c2ccccc2C)c(OC)c1C (configuration not stated) | 0.1 | 0.2 | 5 | 94* | -6 | 79*
Cc1cccc(OCCSc2nnc(-c3ccoc3C)n2C)c1 | 0 | 0.4 | -4 | 98* | 3 | 58*
Cc1ccc(C)c(Cn2nnc3c(=O)[nH]c(C4CCN(C(=O)c5cccs5)CC4)nc32)c1 | 0.5 | 0.1 | -7 | 51* | 7 | 88*
COc1cccc(Nc2nc(NCCO)c3ccccc3n2)c1 | 0.5 | 0.5 | -7 | 51* | 9 | 48
CC(C)NC(=O)COC(=O)c1ccc(NS(=O)(=O)c2ccc3c(c2)OCCO3)cc1 | 0.2 | 0 | 1 | 76* | 0 | 97*
Cc1ccc(N2C(=O)C(Cl)=C(NCCO)C2=O)c(C)c1 | 0.6 | 1.1 | 4 | 42 | -5 | -14
O=C(COC(=O)CCc1ccc(S(=O)(=O)N2CCOCC2)cc1)Nc1ncc(C(F)(F)F)cc1Cl | 1 | 0.5 | 26 | 0 | -26 | 55*
Cc1cc2occ(CC(=O)NC3=NCCS3)c2cc1C(C)C | 0.7 | 1.2 | 0 | 26 | 0 | -20
CCc1ccccc1NC(=O)c1ccc(CN2CCC(Cc3ccccc3)CC2)cc1 | 0.4 | 0.7 | -1 | 56* | 4 | 35
Cc1c(NCc2cc(Cl)cc(Cl)c2O)c(=O)n(-c2ccccc2)n1C | 0.3 | 0.1 | -2 | 73* | 1 | 85*
COc1ccccc1OCCCCCc1c(C)n[nH]c1C | 0.5 | 0.9 | 2 | 54* | -2 | 13
Cc1cc2oc(C(=O)N(Cc3ccccc3)C3CCS(=O)(=O)C3)cc(=O)c2cc1Cl (configuration not stated) | 0.4 | 0.2 | 0 | 62* | 1 | 80*
CCc1nc2ccc(C)cc2c(C(=O)NC2CCCCC2C)c1C (configuration not stated) | 0.8 | 0.3 | 2 | 21 | 2 | 71*
O=C(c1sc2ccccc2c1Cl)N(Cc1ccccc1Cl)C1CCS(=O)(=O)C1 (configuration not stated) | 0.7 | 0.2 | 3 | 30 | -2 | 85*
O=C(Cc1cc(=O)[nH]c(=O)[nH]1)NCCN1CCOCC1 | · | · | 1 | · | -2 | ·
O=C1CC(N(O)c2ccccc2)C(=O)N1c1cc(Cl)cc(Cl)c1 (configuration not stated) | 0.8 | 1.5 | -5 | 23 | 7 | -51
COc1ccc(CCNC(=O)C2CCCN2C(=O)NC2CCCCC2)cc1OC (configuration not stated) | 0.9 | 0.9 | 21 | 6 | -20 | 6
Cn1c(SCC(=O)N2CCN(c3ccccc3)CC2)nnc1-c1ccncc1 | · | · | 5 | · | -2 | ·
CCC(Oc1ccccc1)C(=O)Nc1ccc(-c2nnc(-c3ccco3)o2)cc1 (configuration not stated) | 0.1 | 0 | -5 | 90* | 3 | 97*

Source: PubChem (several laboratories)
